# Test results published in the supplement of paper PMC8253809.
# Several values for one entry are separate records, joined by “and”; a condition that tells them apart may be missing. Equal values may be shown once.
# Assays:
# Test in all cases: growth inhibition (% activity, log2 RLU normalised to DMSO / staurosporine); higher = more growth inhibition
# Details in all cases: 33 µM
# [1] = system: DIPGX29 (H3.3 K27M diffuse intrinsic pontine glioma line)
# Outline: (§1)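 For each approved drug, the growth-inhibition value is the replicate median of per-plate normalised CellTiter-Glo data. Luminescence was log2-transformed and expressed as % activity between solvent and positive control wells. Drugs were applied in triplicate at a single final concentration of about 33 μM for 7 days at 37 °C, 5% CO2 to pHGG cell lines and H9-derived neural stem cells.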
# [2] = system: DIPGX37 (H3.3 K27M diffuse intrinsic pontine glioma line)
# Outline: as §1
# [3] = system: DIPGX7 (H3.3 K27M diffuse intrinsic pontine glioma line)
# Outline: as §1
# [4] = system: DIPGX9 (diffuse intrinsic pontine glioma line)
# Outline: as §1
# [5] = system: HGGX39 (paediatric high-grade glioma line)
# Outline: as §1
# [6] = system: HGGX6 (H3.3 G34R paediatric high-grade glioma line)
# Outline: as §1
# [7] = system: HNSC
# Outline: as §1
# [8] = system: SUDIPGIV (diffuse intrinsic pontine glioma line)
# Outline: as §1
# [9] = system: SUDIPGVI (diffuse intrinsic pontine glioma line)
# Outline: as §1
# [10] = system: SUDIPGXIII (diffuse intrinsic pontine glioma line)
# Outline: as §1
Compound,growth inhibition [1],growth inhibition [2],growth inhibition [3],growth inhibition [4],growth inhibition [5],growth inhibition [6],growth inhibition [7],growth inhibition [8],growth inhibition [9],growth inhibition [10]
CC(C)(S)[C@@H](N)C(=O)O,0.657%,-0.325%,5.5%,-0.781%,0.519%,-2.1%,45.1%,-0.3%,0.273%,-1.43%
Nc1nc(N)c2nc(-c3ccccc3)c(N)nc2n1,5.33%,1.67%,1.42%,1.23%,3.58%,1.3%,3.87%,3.03%,5.65%,0.714%
CN1CCN(c2c(F)cc3c(=O)c(C(=O)O)cn(CCF)c3c2F)CC1,1.06%,4.17%,2.04%,2.14%,2.42%,-0.149%,5.69%,2.18%,2.45%,-2.39%
COc1ccc2c(c1OC)C(=O)O[C@@H]2[C@H]1c2c(cc3c(c2OC)OCO3)CCN1C,-0.0995%,0.428%,-0.697%,-1.08%,0.078%,1.48%,-1.88%,-0.28%,-0.0763%,1.03%
Clc1ccc(COC(Cn2ccnc2)c2ccc(Cl)cc2Cl)c(Cl)c1 (stereo not given),3.52% and 3.73%,2.39% and 1.02%,2.11% and 1.8%,4.24% and 1.75%,8.09% and 4.5%,8.84% and 5.54%,8.12% and 18.4%,11.2% and 18.5%,2.08% and 0.276%,8.9% and 4.15%
COc1c(N2CCNC(C)C2)c(F)cc2c(=O)c(C(=O)O)cn(C3CC3)c12 (stereo not given),0.952%,-1.73%,2.3%,1.28%,4.77%,0.493%,8.87%,1%,2.31%,1.42%
CC[C@]1(O)C[C@@H]2CN(CCc3c([nH]c4ccccc34)[C@@](C(=O)OC)(c3cc4c(cc3OC)N(C)[C@H]3[C@@](O)(C(=O)OC)[C@H](OC(C)=O)[C@]5(CC)C=CCN6CC[C@]43[C@@H]65)C2)C1,13%,14%,13.2%,22%,17.1%,11.5%,55.5%,32%,16.1%,18.3%
CN1CCC(=C2c3ccccc3CCc3sccc32)CC1,2.69%,1.01%,1.97%,2.15%,7.57%,-1.66%,1.57%,3.73%,-0.736%,1.69%
CO[C@@]1(NC(=O)C(C(=O)O)c2ccc(O)cc2)C(=O)N2C(C(=O)O)=C(CSc3nnnn3C)CO[C@@H]21 (stereo not given in full),-1.75%,-0.992%,-0.554%,-0.636%,-0.0428%,0.31%,-3.08%,-1.1%,0.787%,-4.5%
CC(C)(Sc1cc(C(C)(C)C)c(O)c(C(C)(C)C)c1)Sc1cc(C(C)(C)C)c(O)c(C(C)(C)C)c1,-2%,-0.535%,-0.766%,-0.47%,-0.682%,-1.24%,1.54%,-1.38%,-2.9%,1.85%
O=C(O)c1ccc(NC(=O)[C@H](Cc2ccc(O)cc2)NC(=O)c2ccccc2)cc1,-3.5%,-1.5%,-2.53%,-1.13%,-2.55%,-0.845%,-2.41%,-2.35%,0.761%,-0.558%
O=c1[nH]cc(F)c(=O)[nH]1,5.88%,-2.07%,2.93%,10.5%,5.4%,7.93%,25.3%,14.4%,4.5%,2.68%
NC(=O)Cc1cccc(C(=O)c2ccccc2)c1N,-1.79%,-2.49%,-1.26%,-0.361%,-1.73%,0.913%,-2.2%,-3.13%,-0.113%,0.258%
CC(C)(C(=O)O)c1ccc(C(O)CCCN2CCC(C(O)(c3ccccc3)c3ccccc3)CC2)cc1 (stereo not given),-0.186%,-1.1%,0.287%,0.223%,2.4%,-0.102%,3.07%,0.0574%,1.9%,-0.622%
CCCN(CCC)CCc1cccc2c1CC(=O)N2,-1.21%,-2.23%,1.15%,0.189%,2.83%,-2.51%,0.584%,0.852%,2.13%,-0.826%
O=C(O)[C@H](CC(=O)N1C[C@H]2CCCC[C@H]2C1)Cc1ccccc1,0.852%,-5.28%,0.289%,1.86%,1.09%,0.619%,1.48%,1.74%,1.16%,-1.34%
Cc1cnc(C(=O)O)c[n+]1[O-],1.49%,2.38%,1.7%,5.6%,1.15%,2.68%,3.09%,1.14%,1.26%,0.57%
CCOC(=O)c1ccc(N)cc1,-1.1%,0.286%,-0.777%,-2.99%,-1.05%,-1.96%,-1.55%,-0.0558%,-0.0967%,0.467%
Nc1nc(F)nc2c1ncn2[C@@H]1O[C@H](COP(=O)(O)O)[C@@H](O)[C@@H]1O,16.9%,1.7%,11.8%,31.4%,8.94%,-0.81%,23.2%,9.24%,-2.06%,1.2%
C[C@H]1C[C@@H]2[C@H]([C@@H](O)C[C@@]3(C)[C@H]2CC[C@]3(O)C(=O)CO)[C@@]2(C)C=CC(=O)C=C12,-0.195%,0.838%,-1.93%,2.66%,-0.0158%,-2.28%,-1.14%,5.2%,-0.182%,1.59%
CC(C(=O)O)c1ccc2c(c1)[nH]c1ccc(Cl)cc12 (stereo not given),-0.444%,-0.934%,0.549%,-0.825%,-0.747%,0.65%,-2.15%,-2.81%,-0.161%,-6.63%
